# Results: paper PMC7862700, “An all-to-all approach to the identification of sequence-specific readers for epigenetic DNA modifications on cytosine”
# What was measured:
# Assay in all cases: DAPPL (digital affinity profiling via proximity ligation, sequencing); 10 mM Tris-HCl pH 7.5, 50 mM NaCl, 1 mM DTT, 4% glycerol, room temperature, 30 min; GST-TFs on glutathione beads, 16-mer random dsDNA library, 0.1% formaldehyde crosslink after washing; high values mean tight binding
# Details in all cases: protein: recombinant; tags: N-terminal GST; dsDNA, one strand shown
# FEV = biological target: T1, FEV (Homo sapiens, UniProt Q99581 1-238)
# T1 sequence: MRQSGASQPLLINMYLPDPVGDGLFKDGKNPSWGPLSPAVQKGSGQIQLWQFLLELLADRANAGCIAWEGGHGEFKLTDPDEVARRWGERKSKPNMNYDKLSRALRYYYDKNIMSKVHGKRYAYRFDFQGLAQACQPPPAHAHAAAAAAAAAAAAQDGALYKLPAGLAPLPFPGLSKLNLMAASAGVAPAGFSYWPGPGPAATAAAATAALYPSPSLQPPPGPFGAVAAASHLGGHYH
# Procedure, shortened: (§1)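 After expression in yeast as GST fusions, human transcription factors were bound to glutathione beads, DNA-barcoded and mixed with a tag-only sample. The pools were incubated with 200 nmole of a 16-mer random double-stranded DNA library in Tris/NaCl/DTT/glycerol buffer (30 min, room temperature), washed and crosslinked with 0.1% formaldehyde. Proximity ligation with BsaI/T4 ligase ran for 1 h at 37 °C, before PCR amplification and sequencing on an Illumina NextSeq500. Binding signal is a hexamer's read frequency for a factor divided by its frequency for the tag-only sample.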
# ETV5 = ETV5 (Homo sapiens, UniProt P41161 1-510)
# Sequence of ETV5 (P41161 whole entry): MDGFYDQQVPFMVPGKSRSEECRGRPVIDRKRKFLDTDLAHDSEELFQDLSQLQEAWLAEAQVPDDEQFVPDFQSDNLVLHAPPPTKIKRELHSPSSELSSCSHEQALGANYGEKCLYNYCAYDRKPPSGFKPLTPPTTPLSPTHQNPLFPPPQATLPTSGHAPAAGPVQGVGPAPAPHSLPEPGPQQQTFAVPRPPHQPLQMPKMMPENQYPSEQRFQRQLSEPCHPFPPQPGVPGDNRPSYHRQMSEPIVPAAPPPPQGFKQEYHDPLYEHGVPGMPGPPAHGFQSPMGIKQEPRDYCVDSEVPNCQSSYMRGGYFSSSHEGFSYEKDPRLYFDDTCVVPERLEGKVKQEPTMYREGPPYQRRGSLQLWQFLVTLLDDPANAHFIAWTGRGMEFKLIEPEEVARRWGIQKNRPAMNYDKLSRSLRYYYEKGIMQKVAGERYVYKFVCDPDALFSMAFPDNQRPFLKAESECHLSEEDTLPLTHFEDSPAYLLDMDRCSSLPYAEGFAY
# Procedure, shortened: as §1
# SPIC = biological target: T2, SPIC (Homo sapiens, UniProt Q8N5J4 1-248)
# T2 sequence: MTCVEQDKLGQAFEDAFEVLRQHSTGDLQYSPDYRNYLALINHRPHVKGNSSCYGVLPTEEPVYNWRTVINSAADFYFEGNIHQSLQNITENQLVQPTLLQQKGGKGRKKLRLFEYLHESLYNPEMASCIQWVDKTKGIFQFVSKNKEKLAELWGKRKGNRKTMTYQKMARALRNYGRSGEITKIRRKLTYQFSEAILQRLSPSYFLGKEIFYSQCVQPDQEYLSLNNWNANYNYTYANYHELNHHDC
# Procedure, shortened: as §1
# ELF4 = ELF4 (Homo sapiens, UniProt Q99607 1-663)
# Sequence of ELF4 (Q99607 whole entry): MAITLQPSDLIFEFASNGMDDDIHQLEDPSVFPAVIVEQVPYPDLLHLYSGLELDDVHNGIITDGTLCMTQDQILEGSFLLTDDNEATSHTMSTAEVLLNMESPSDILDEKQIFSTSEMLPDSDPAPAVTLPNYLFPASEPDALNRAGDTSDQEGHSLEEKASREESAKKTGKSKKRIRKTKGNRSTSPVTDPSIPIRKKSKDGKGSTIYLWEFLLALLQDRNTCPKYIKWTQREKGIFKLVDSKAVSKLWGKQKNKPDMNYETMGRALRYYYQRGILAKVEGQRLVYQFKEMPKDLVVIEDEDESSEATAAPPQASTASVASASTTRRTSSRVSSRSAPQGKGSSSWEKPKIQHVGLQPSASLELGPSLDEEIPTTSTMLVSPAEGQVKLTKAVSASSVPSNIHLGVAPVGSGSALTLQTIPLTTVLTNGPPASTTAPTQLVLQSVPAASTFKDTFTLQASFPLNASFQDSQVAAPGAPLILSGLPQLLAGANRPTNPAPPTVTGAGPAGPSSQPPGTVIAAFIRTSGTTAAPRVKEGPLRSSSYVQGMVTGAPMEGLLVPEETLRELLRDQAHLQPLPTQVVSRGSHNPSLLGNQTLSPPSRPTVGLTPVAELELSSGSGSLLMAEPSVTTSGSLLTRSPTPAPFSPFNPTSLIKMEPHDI
# Procedure, shortened: as §1
# ELK4 = biological target: T3, ELK4 (Homo sapiens, UniProt P28324-2 1-405)
# T3 sequence: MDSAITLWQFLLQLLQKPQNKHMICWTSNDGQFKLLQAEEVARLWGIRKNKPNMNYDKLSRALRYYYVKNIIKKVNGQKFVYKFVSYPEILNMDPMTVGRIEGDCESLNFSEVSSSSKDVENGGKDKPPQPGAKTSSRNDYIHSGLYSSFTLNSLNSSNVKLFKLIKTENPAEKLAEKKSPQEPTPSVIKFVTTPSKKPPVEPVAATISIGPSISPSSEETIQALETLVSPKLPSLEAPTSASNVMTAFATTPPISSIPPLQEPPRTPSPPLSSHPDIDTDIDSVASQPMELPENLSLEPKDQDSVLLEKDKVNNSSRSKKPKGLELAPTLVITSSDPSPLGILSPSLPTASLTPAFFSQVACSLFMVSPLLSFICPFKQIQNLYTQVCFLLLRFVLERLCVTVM
# Procedure, shortened: as §1
# ETV2 = biological target: T4, ETV2 (Homo sapiens, UniProt O00321 1-342)
# T4 sequence: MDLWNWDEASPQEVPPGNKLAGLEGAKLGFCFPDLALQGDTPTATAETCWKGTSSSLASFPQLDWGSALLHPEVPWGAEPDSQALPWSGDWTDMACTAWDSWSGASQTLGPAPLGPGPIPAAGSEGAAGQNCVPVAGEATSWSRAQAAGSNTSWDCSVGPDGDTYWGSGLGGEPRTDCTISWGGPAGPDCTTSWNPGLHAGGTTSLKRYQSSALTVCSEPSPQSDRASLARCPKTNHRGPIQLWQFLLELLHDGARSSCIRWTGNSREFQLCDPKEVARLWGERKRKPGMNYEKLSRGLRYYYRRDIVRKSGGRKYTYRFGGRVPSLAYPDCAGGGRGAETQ
# Procedure, shortened: as §1
# ELF3 = biological target: T5, ELF3 (Homo sapiens, UniProt P78545 1-371)
# T5 sequence: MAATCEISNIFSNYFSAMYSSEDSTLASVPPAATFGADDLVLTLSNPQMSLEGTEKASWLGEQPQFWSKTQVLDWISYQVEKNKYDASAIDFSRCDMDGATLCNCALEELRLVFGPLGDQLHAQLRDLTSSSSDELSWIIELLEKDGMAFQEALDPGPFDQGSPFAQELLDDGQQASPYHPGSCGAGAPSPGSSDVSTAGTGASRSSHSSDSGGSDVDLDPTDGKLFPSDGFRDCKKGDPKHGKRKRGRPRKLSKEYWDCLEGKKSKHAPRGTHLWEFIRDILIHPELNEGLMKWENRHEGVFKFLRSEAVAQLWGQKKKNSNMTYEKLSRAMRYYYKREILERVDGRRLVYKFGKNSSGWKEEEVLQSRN
# Procedure, shortened: as §1
# ETV1 = ETV1 (Homo sapiens, UniProt P50549 1-477)
# Sequence of ETV1 (P50549 whole entry): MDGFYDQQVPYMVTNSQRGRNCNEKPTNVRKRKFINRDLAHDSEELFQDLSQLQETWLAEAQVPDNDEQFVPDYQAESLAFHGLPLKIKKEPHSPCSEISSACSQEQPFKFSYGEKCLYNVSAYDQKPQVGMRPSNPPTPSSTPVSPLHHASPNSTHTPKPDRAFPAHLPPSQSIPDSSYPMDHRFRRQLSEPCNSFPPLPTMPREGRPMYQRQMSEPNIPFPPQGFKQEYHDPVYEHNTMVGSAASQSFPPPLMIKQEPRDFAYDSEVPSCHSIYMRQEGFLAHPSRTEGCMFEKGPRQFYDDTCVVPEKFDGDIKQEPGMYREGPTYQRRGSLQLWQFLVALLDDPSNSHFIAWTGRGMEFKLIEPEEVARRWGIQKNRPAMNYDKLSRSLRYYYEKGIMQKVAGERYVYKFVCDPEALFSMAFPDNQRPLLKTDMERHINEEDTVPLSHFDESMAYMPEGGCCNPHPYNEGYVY
# Procedure, shortened: as §1
# ERF = biological target: T6, ERF (Homo sapiens, UniProt P50548 1-548)
# T6 sequence: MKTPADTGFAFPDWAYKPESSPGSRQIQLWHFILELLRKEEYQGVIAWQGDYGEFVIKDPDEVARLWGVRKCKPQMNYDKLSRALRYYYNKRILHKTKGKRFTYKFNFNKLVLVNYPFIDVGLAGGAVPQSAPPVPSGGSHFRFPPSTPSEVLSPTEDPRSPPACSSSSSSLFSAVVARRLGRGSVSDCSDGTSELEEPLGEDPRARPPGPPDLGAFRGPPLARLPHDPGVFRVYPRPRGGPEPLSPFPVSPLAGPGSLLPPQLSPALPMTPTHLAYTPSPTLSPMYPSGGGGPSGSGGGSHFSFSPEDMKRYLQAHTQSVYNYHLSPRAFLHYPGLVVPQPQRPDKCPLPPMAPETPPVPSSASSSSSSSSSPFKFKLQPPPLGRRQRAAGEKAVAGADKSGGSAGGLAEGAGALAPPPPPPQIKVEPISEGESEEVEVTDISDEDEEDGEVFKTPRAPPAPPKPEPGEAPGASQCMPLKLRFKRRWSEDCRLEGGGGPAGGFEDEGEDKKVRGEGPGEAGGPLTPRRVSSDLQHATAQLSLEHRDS
# Procedure, shortened: as §1
# ETV3L = biological target: T7, ETV3L (Homo sapiens, UniProt Q6ZN32 1-361)
# T7 sequence: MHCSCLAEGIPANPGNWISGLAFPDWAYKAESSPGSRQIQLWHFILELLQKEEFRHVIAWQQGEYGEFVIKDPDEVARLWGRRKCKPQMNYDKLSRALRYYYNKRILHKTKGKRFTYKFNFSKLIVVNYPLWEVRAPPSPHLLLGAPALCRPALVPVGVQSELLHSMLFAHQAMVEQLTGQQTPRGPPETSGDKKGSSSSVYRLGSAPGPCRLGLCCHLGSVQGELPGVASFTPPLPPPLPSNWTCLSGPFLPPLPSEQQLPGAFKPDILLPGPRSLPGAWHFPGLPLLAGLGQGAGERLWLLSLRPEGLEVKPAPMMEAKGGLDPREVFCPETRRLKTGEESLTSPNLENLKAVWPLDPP
# Procedure, shortened: as §1
# ETS2 = biological target: T8, ETS2 (Homo sapiens, UniProt P15036 1-469)
# T8 sequence: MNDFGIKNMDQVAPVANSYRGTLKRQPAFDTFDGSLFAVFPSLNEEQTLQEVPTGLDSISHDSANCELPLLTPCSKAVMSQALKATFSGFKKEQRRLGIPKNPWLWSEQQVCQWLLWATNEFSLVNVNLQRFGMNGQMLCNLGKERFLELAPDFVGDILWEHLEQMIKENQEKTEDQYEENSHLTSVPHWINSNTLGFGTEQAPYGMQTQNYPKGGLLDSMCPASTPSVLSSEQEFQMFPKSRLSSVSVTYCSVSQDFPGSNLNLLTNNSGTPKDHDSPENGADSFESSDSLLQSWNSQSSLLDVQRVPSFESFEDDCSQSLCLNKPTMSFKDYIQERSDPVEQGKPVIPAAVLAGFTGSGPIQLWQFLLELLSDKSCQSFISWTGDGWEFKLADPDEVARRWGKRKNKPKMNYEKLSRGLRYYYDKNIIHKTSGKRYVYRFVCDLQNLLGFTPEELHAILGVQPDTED
# Procedure, shortened: as §1
# SPDEF = biological target: T9, SPDEF (Homo sapiens, UniProt O95238 1-335)
# T9 sequence: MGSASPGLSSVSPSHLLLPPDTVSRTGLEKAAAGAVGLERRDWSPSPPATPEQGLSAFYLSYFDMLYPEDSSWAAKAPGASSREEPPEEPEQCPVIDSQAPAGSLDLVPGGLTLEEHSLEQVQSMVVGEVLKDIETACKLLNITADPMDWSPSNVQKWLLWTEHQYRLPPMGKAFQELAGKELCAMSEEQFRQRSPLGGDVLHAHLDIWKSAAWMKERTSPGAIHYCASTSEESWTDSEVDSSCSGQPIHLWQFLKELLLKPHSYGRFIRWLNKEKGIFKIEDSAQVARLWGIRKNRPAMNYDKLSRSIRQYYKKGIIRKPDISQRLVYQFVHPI
# Procedure, shortened: as §1
# ELF5 = biological target: T10, ELF5 (Homo sapiens, UniProt Q9UKW6-2 1-255)
# T10 sequence: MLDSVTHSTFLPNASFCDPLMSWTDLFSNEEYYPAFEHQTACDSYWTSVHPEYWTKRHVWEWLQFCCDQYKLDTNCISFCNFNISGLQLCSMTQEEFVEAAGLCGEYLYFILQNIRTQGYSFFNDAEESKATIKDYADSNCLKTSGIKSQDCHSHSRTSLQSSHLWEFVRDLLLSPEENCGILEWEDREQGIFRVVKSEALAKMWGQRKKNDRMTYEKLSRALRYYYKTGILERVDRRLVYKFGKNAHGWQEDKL
# Procedure, shortened: as §1
# ETV3 = biological target: T11, ETV3 (Homo sapiens, UniProt P41162-2 1-143)
# T11 sequence: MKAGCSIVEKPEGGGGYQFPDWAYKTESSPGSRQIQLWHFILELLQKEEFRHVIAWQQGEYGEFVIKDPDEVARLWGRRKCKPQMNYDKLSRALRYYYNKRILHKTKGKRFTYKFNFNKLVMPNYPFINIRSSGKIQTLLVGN
# Procedure, shortened: as §1
# ETV6 = ETV6 (Homo sapiens, UniProt P41212 1-452)
# Sequence of ETV6 (P41212 whole entry): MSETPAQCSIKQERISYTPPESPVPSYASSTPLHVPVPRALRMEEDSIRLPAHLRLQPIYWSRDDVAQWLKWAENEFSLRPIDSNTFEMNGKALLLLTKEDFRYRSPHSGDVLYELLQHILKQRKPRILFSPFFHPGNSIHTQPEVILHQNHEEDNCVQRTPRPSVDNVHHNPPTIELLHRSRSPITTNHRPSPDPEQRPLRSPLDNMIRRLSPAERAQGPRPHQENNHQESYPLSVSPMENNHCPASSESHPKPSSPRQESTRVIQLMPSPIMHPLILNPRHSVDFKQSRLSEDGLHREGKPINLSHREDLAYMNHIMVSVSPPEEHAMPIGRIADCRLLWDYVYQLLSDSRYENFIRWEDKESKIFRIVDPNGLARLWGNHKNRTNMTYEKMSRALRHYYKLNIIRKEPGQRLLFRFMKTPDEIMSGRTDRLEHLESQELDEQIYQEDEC
# Procedure, shortened: as §1
# ETV7 = biological target: T12, ETV7 (Homo sapiens, UniProt Q9Y603 1-341)
# T12 sequence: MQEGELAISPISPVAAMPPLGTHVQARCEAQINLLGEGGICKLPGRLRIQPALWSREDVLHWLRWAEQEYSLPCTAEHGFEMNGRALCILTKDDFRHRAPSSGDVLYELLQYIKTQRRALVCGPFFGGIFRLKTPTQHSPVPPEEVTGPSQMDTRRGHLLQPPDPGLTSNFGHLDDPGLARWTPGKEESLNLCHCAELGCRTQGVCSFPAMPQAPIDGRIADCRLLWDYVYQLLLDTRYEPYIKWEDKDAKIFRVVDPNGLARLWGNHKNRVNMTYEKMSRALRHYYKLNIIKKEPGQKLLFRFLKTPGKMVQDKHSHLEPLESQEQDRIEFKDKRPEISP
# Procedure, shortened: as §1
sequence,measurement,setting,value
CATGCC,binding signal,FEV,"1.13 fold enrichment (6-mer frequency, TF over GST control)"
same,binding signal,ETV5,"1.13 fold enrichment (6-mer frequency, TF over GST control)"
same,binding signal,SPIC,"1.16 fold enrichment (6-mer frequency, TF over GST control)"
same,binding signal,ELF4,"1.16 fold enrichment (6-mer frequency, TF over GST control)"
same,binding signal,ELK4,"1.17 fold enrichment (6-mer frequency, TF over GST control)"
same,binding signal,ETV2,"1.08 fold enrichment (6-mer frequency, TF over GST control)"
same,binding signal,ELF3,"1.13 fold enrichment (6-mer frequency, TF over GST control)"
same,binding signal,ETV1,"1.12 fold enrichment (6-mer frequency, TF over GST control)"
same,binding signal,ERF,"1.12 fold enrichment (6-mer frequency, TF over GST control)"
same,binding signal,ETV3L,"1 fold enrichment (6-mer frequency, TF over GST control)"
same,binding signal,ETS2,"1.05 fold enrichment (6-mer frequency, TF over GST control)"
same,binding signal,SPDEF,"1.09 fold enrichment (6-mer frequency, TF over GST control)"
same,binding signal,ELF5,"1.05 fold enrichment (6-mer frequency, TF over GST control)"
same,binding signal,ETV3,"1.22 fold enrichment (6-mer frequency, TF over GST control)"
same,binding signal,ETV6,"1.15 fold enrichment (6-mer frequency, TF over GST control)"
TGTGAC,binding signal,FEV,"1.14 fold enrichment (6-mer frequency, TF over GST control)"
same,binding signal,ETV5,"1.15 fold enrichment (6-mer frequency, TF over GST control)"
same,binding signal,SPIC,"1.14 fold enrichment (6-mer frequency, TF over GST control)"
same,binding signal,ELF4,"1.19 fold enrichment (6-mer frequency, TF over GST control)"
same,binding signal,ELK4,"1.2 fold enrichment (6-mer frequency, TF over GST control)"
same,binding signal,ETV2,"1.09 fold enrichment (6-mer frequency, TF over GST control)"
same,binding signal,ELF3,"1.16 fold enrichment (6-mer frequency, TF over GST control)"
same,binding signal,ETV1,"1.04 fold enrichment (6-mer frequency, TF over GST control)"
same,binding signal,ETV3L,"1.22 fold enrichment (6-mer frequency, TF over GST control)"
same,binding signal,ETS2,"1.14 fold enrichment (6-mer frequency, TF over GST control)"
same,binding signal,SPDEF,"1.2 fold enrichment (6-mer frequency, TF over GST control)"
same,binding signal,ETV7,"1.12 fold enrichment (6-mer frequency, TF over GST control)"
same,binding signal,ELF5,"1.1 fold enrichment (6-mer frequency, TF over GST control)"
same,binding signal,ETV3,"1.17 fold enrichment (6-mer frequency, TF over GST control)"
same,binding signal,ETV6,"1.07 fold enrichment (6-mer frequency, TF over GST control)"
